# From PubChem BioAssay
# TexasRed fluor: Total Fluorescence Counterscreen for Inhibitors of the Interaction of Thyroid Hormone Receptor and Steroid Receptor Coregulator 2; TRb/SRC2 Texas Red total fluorescence interference; Potency, µM (highest dose often 106 µM), for inactives: at the highest dose fluorescence change, negative = quenching; 0.29% of 280,000 active; AID 1479, 2009; active = well fitted curve in either direction with a large enough effect; inconclusive = small, poorly fitted or top-dose-only effect; note: potency is the fitted concentration of half-maximal effect; % is set by controls: 0 for no effect and ±100 for the full control effect
#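 Flags fluorescent or light-absorbing compounds by total fluorescence, S + 2P, at 555 nm excitation and 632 nm emission. Mixture: 20 nM Texas Red SRC2 peptide, 0.6 uM human TRb LBD, 1 uM T3, 5% DMSO; compound exposure 5 h at ambient temperature.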
# Menin-MLL TR inh: qHTS Assay for Inhibitors Targeting the Menin-MLL Interaction in MLL Related Leukemias: Competition With Texas Red Labeled MLL-derived Mutant Peptide; O00255; Menin + Texas Red MLL mutant peptide, fluorescence polarization; Potency, µM (series often up to 61.6 µM), without a hit: at the highest dose FP activity change, negative = inhibition, hits mostly inhibitors; 0.23% of 270,000 active; active = well fitted inhibition curve with a large enough effect in the polarisation, with a control signal flat, not every such curve was filed as active; inconclusive = small, poorly fitted or top-dose-only effect, or effect the other way, or a change in a side signal; inactive = no such curve, though single readings can be large or run the other way; the % refers to the polarisation; note: potency is the fitted concentration of half-maximal effect; % of control where 0% means no effect
# RGS12 GoLoco inh: qHTS Assay for Inhibitors of RGS12 GoLoco Motif Activity (Red Fluorophore). Gai1:RGS12 GoLoco peptide FP, rhodamine, 10 min. Potency, µM (doses to about 61.6 µM), for inactives: at the top dose activity, negative = inhibition, most hits filed as inhibitors. 0.44% of 230,000 active. AID 880, 2007; active = well fitted inhibition curve with a large enough effect, not every such curve was filed as active; inactive = no such curve, though single readings can be large or run the other way; note: potency is the fitted concentration of half-maximal effect; % is set by controls: 0 for no effect and ±100 for the full control effect; nearly all actives have a fitted effect of over 30% in size
# TRb-SRC2 inh: qHTS for Inhibitors of the Interaction of Thyroid Hormone Receptor and Steroid Receptor Coregulator 2; AID 1469, 2008; Thyroid hormone receptor beta (Homo sapiens), P10828; Potency, µM (highest dose often 106 µM), for the others: at the highest dose activity change, negative = inhibition, hits mostly inhibitors; 0.065% of 280,000 active; TRbeta-SRC2 peptide binding, fluorescence polarization; receptor liganded with 1 µM T3; active = well fitted inhibition curve with a large enough effect; inconclusive = small, poorly fitted or top-dose-only effect, or effect the other way;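 note: potency is the fitted concentration of half-maximal effect; plate controls were bound peptide for no effect and peptide without receptor for full effect; nearly all actives have a fitted effect of over 50% in size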
# Target sequence (P10828 whole entry, looked up): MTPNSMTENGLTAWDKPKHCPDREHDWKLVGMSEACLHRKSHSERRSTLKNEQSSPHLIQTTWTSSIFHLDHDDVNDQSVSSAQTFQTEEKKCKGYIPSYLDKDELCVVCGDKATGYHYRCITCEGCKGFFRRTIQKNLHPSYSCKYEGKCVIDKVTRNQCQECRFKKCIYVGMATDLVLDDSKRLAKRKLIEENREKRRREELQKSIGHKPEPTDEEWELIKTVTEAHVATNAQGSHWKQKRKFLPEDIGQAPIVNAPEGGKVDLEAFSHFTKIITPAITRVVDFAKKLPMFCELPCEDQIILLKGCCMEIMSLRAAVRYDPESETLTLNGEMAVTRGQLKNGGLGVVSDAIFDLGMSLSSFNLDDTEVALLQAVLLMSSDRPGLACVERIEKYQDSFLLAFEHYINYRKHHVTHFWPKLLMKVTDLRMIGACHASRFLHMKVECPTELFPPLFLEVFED
#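 Fluorescence polarization of 20 nM Texas Red SRC2 peptide (20-aa NR interaction domain) bound to 0.6 uM human TRb ligand-binding domain, with 1 uM T3, after 5 hr at ambient temperature; inhibition seen as decreased polarization.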
# Menin MLL FP FL: qHTS Assay for Inhibitors Targeting the Menin-MLL Interaction in MLL Related Leukemias: Competition With Fluorescein Labeled MLL-derived Peptide | 290,000 tested, under 10 active | FP activity change, % at 61.4 µM | Fluorescence polarization, fluorescein-MLL peptide displacement from menin; active = well fitted curve in the direction sought with a large enough effect in the polarisation, not every such curve was filed as active; inconclusive = small, poorly fitted or top-dose-only effect, or effect the other way, or a change in a side signal; inactive = no such curve, though single readings can be large or run the other way; the % refers to the polarisation; note: % of control where 0% means no effect
# MLL CXXC-DNA inh: qHTS Fluorescence Polarization Assay for Inhibitors of MLL CXXC domain - DNA interaction. MLL-CXXC / FITC-HOXA9 DNA fluorescence polarization. 0.037% of 290,000 active. Potency, µM (top dose mostly 115 µM), without a hit: at the highest dose activity change, negative = inhibition, hits mostly inhibitors. AID 2662, 2010; active = well fitted inhibition curve with a large enough effect in the polarisation, with a control signal flat, not every such curve was filed as active; inconclusive = small, poorly fitted or top-dose-only effect, or effect the other way, or a change in a side signal; inactive = no such curve, though single readings can be large or run the other way; the % refers to the polarisation; note: potency is the fitted concentration of half-maximal effect
#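 Steps: dispense CXXC domain solution (7 uM) → pin compounds or unlabeled HOX-A9 DNA control → 5 min ambient → add FLSN-HOX-A9 solution (50 nM) → spin → 30 min ambient → fluorescence polarization. Tris pH 7.5/NaCl/DTT/BSA buffer.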
# * = called active by the depositor; i = inactive; ? = inconclusive; / = not tested or not shown; ! = repeats disagree; [ ] = another dose, or the depositor's remark. Only some compounds are listed: those with a hit (about 0.5% of all), similar ones and a draw of the others.
SMILES,TexasRed fluor,Menin-MLL TR inh,RGS12 GoLoco inh,TRb-SRC2 inh,Menin MLL FP FL,MLL CXXC-DNA inh
CCOC(=O)c1cc(CC)sc1NC(=O)COc1ccccc1C,1.6µM*[quencher],/,/,?,/,/
O=c1cc(-c2ccc(O)cc2)oc2cc(O)cc(O)c12,?,36%,18µM*!,?,?,7%
Cc1ccccc1CN1CCC(CNc2ncnc3onc(-c4ccc(F)cc4)c23)CC1,0.071µM*[quencher],/,/,-19%,/,/
O=C(CN1CCN(c2ccccc2)CC1)Nc1ccc2c(c1)CCC2,1%,-9%,-2%,7%,-3,1%
O=C1c2ccccc2-c2onc3c(Oc4ccccc4)cc(O)c1c23,35µM*[fluorescent],/,113%,-12%,3,7%
C[Si]1(C)N[Si](C)(C)N[Si](C)(C)N1,-3%[201 µM],/,/,11%[201 µM],/,/
O=C(O)c1cc2ccccc2cc1O,-6%[201 µM],/,/,1%[201 µM],/,/
CCCCOc1ccc(-c2nnn(CC(=O)c3c[nH]c4ccccc34)n2)cc1,-7%,8.9µM*,45%,0%,11,30%
CC(=O)Nc1ccc(NC(=O)C(c2ccccc2)N2Cc3ccccc3C2=O)cc1 (centres undefined),100µM*[quencher],/,/,-17%,/,/
O=C(N/N=C/c1ccc(-c2ccc(S(=O)(=O)Nc3ncccn3)cc2)o1)c1cc2ccccc2cc1O,16µM*[quencher],?,25%,?,6,?
O=C(O)[C@H]1CCCC[C@@H]1c1c2ccc(=O)c(O)c-2oc2c(O)c(O)ccc12,/,/,-10%[14.2 µM],/,/,/
COc1ccc(NC(=O)CSc2nc(N)c3cc4c(nc3n2)CCCC4)cc1,1%,-3%,13%,3%,9,19%
Cc1ccc([N+](=O)[O-])cc1N,-2%[201 µM],-8%,7%,0%[201 µM],-1,0%
CCOc1ccc(NC(=O)OC(C)C)cc1OCC,-2%[201 µM],/,/,3%[201 µM],/,/
COc1cccc(CNC(=O)CN2C(=O)CCCc3ccccc32)c1OC,20µM*[quencher],/,/,-9%,/,/
Cc1cccc(Nc2ncnc3onc(-c4ccc(F)cc4)c23)c1C,/,-18%,/,/,0,3%
CN(C)c1ccc(NC(=O)N2CCOCC2)cc1,-1%,20µM*,14%,-10%,0,6%
CCC(C(=O)O)C1OC(C(C)C(O)C(C)C(=O)C(CC)C2OC3(C=CC(O)C4(CCC(C)(C5CCC(O)(CC)C(C)O5)O4)O3)C(C)CC2C)C(C)CC1C (centres undefined),/,-14%,/,/,4,10%
Cn1cc(/C=C2\SC(=S)N(NC(=O)c3ccccc3)C2=O)c2ccccc21,?,?,-18%,18µM*,?,?
CCCCCCNC(=O)N[C@H](C(=O)NCCC[C@H]1CN2C(=NC[C@H]2C)N1CCC(c1ccccc1)c1ccccc1)C(C)O (some centres undefined),1%,/,10µM*,4%,-1,5%
COc1ccc(OC)c(OC)c1,-2%[201 µM],/,/,6%[201 µM],/,/
O=C1CCCC/C=C/CCCCCCCCCO1,0%[201 µM],/,/,6%[201 µM],/,/
COc1ccc(-c2c(C)nn3c4c(cnc23)C(=O)CC(c2ccc(C)cc2)C4)cc1 (centres undefined),14µM*[quencher],/,/,-13%,/,/
OC1CCCCCCCCCCC1,-3%[201 µM],/,/,1%[201 µM],/,/
COC1=C(Nc2ccc(O)cc2)C(=O)c2ccccc2C1=O,?,-18%,-22%,35µM*,2,-4%
SMILES,TexasRed fluor,Menin-MLL TR inh,RGS12 GoLoco inh,TRb-SRC2 inh,Menin MLL FP FL,MLL CXXC-DNA inh
Cc1ccc(S(=O)(=O)Oc2ccc(N=Nc3ccc(-c4ccc(N=Nc5c(O)ccc6cc(S(=O)(=O)O)cc(S(=O)(=O)O)c56)c(C)c4)cc3C)cc2)cc1,-8%,/,152%,?,/,/
CN(C)c1ccc(NC(=O)c2ccc3nsnc3c2)cc1,-6%,-26%,13µM*,-9%,0,-2%
CN(C(=S)Nc1cccnc1)c1ccc(O)cc1,-16%,-4%,-14%,35µM*,3,-1%
Cc1cc(C)n2c(Nc3ccc(Cl)cc3)c(-c3ccsc3)nc2n1,1122µM*[quencher],/,/,1%,/,/
CCn1c(C(=O)N2CCC(C(=O)NCCc3ccc(OC)cc3OC)CC2)cc2sccc21,22µM*[quencher],/,/,-10%,/,/
CCc1ccc(OC2=NS(=O)(=O)c3ccccc32)cc1,-3%,0%,12%,3%,-2,1%
CCOc1ccc(-c2cn3c(n2)sc2cc(C(=O)NCCCc4ccccc4)ccc23)cc1,-1%,/,/,0%,/,/
CCCCCCCCCCCCCCCO,-4%[201 µM],/,/,8%[201 µM],/,/
CC(C)C1CCC(C(=O)NC(Cc2ccccc2)C(=O)O)CC1 (centres undefined),-1%,-23%,20µM*,1%,-1,0%
COc1cc2c3nnc(-c4ccc(F)cc4)c-3cn(Cc3ccccc3F)c2cc1OC,-2%,-10%,47%,-1%,?,?
Oc1ccc(-c2nc3ccccc3s2)c(O)c1,-1%,/,5%,8%,0,0%
CCn1c(=Nc2ccc(N3CCOCC3)cc2)ccc2ccccc21,-1%,2%,0%,0%,-3,-2%
C[C@@H]1CN=C2N(CCNC(=O)CCC3CCCCC3)[C@H](Cc3ccc(O)cc3)CN21,0%,-1%,-7%,-1%,-5,11%
CC(C)c1ccc(NC(=O)CCS(=O)(=O)c2ccc(Br)s2)cc1,28µM*[quencher],/,/,?,/,/
CCCn1c(/C=C/c2ccco2)nc2ccccc21,3.5µM*[quencher],-24%,156%,-19%[53 µM],?,-4%
Cc1cc(F)ccc1NC(=O)C(c1ccccc1)N1Cc2ccccc2C1=O (centres undefined),4%,/,/,-5%,/,/
CC(=O)Nc1ccc(NC(=O)c2ccco2)cc1,-2%,17%,4%,-6%,5,1%
O=C1CC(c2ccc(Cl)cc2)c2cc3c(cc2N1)OCCO3 (centres undefined),-1%,/,/,1%,/,/
CCOc1ccccc1-n1nnnc1SCC(=O)Nc1cc(C)on1,0%,23%,11%,4%,6,1%
CCOC(=O)OCC1OC(c2ccccc2)C=CC1Oc1ccc2oc(=O)cc(C)c2c1 (centres undefined),-1%[11.2 µM],0%[11.7 µM],/,-7%[11.2 µM],4[11.7 µM],/
Fc1ccc(Br)cc1,1%[201 µM],/,/,-4%[201 µM],/,/
CC(C)[N+](C)(C)CC#CC(O)(c1ccccc1)c1ccccc1,-7%,/,3.2µM*,-9%,1,20%
